59 molecules from PubChem BioAssay AID1619 (SRMLSC, 2009) can be followed below.

By inhibition is commonly meant the drop in the measured response relative to a control, in per cent.

Among all 220,000 compounds or so, about 830 (0.38%) were called active.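 The calls were made as follows: active = compound inhibiting the enzyme by more than half at any dose during confirmatory dose-response retesting; inconclusive = strong single-dose inhibitors picked by rank but not retested; inactive = the rest.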 Only a sample is shown. Results with a measured potency or affinity are listed apart.

Sequence of Leucine aminopeptidase (Plasmodium falciparum (isolate 3D7)) (Q8IL11 whole entry, looked up): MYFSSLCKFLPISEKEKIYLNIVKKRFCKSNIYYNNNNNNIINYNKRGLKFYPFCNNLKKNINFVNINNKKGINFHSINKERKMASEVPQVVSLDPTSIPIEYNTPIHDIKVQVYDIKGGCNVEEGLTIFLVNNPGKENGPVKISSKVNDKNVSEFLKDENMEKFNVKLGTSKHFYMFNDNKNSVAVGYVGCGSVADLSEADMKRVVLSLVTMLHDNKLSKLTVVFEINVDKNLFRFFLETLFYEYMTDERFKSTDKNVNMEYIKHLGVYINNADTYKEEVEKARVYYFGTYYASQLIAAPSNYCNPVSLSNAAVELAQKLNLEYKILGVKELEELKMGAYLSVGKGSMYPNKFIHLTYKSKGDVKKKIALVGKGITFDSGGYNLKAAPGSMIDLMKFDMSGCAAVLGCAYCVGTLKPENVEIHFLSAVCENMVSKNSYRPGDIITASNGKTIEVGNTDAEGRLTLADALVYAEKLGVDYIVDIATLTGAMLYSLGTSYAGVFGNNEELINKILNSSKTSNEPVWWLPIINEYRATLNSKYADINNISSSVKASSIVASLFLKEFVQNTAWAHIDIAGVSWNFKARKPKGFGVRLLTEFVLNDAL

The experiment addresses Leucine aminopeptidase (Plasmodium falciparum (isolate 3D7)) (UniProt Q8IL11). In words: P. falciparum M17LAP inhibitors, primary screen, biochemical, fluorogenic H-Leu-NHMec substrate, 1536-well (AID 1619).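 Also: plate controls were full reaction with DMSO carrier for no effect and no enzyme background for full effect.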 The note with it: recombinant M17LAP, H-Leu-NHMec fluorogenic kinetic assay; at 30 µM; active compounds read high.
As for `COC(=O)c1ccc(C(=S)N2CCCCC2)cc1`, the inhibition was 3.47% (inactive).
Consider `CCOc1ccc(NC(=O)c2ccc(NCC(=O)N3CCCCCC3)cc2)cc1`, for which the inhibition is -2.72% (inactive).
Consider `Cn1c(=O)c2c(nc(Br)n2Cc2ccccc2Cl)n(C)c1=O`, for which the inhibition is 0.26% (inactive).
With `Cc1ncc([N+](=O)[O-])n1Cc1ccccc1F`, the inhibition was 10.8% (inactive).
Turning to `O=C(c1ccc([N+](=O)[O-])cc1)N1CCN(C(=O)c2ccco2)CC1`, the inhibition was 2.53% (inactive).
Turning to `O=C(c1ccco1)N1CCN(C(=O)c2ccccc2[N+](=O)[O-])CC1`, the inhibition was 4.98% (inactive).
As for `CC(=O)Nc1ccccc1NC(=O)C/C(C)=N/NC(=O)c1ccncc1`, the inhibition is 7.62% (inactive).
As for `N#C/C(=N\Nc1ccc(Cl)cc1)C(=O)c1ccsc1`, the inhibition is 4.01% (inactive).
As to `CCCCNC(=O)c1ccc2c(SCC(=O)O)c3c(nc2c1)CCCC3`, the inhibition is 45.8% (inactive).
Consider `CC(C)CCNC(=O)c1ccc2c(SCC(=O)O)c3c(nc2c1)CCC3`, for which the inhibition was 7.01% (inactive).
For `CCC(C)NC(=O)c1ccc2c(SCC(=O)O)c3c(nc2c1)CCCC3` (centres undefined), the inhibition is 25.2% (inactive).
For `COc1cc(NC(=O)c2ccc3c(SCC(=O)O)c4c(nc3c2)CCCC4)cc(OC)c1OC`, the inhibition is 8.1% (inactive).
As for `O=C(Nc1ccc(Cl)cc1)c1cc(S(=O)(=O)N2CCOCC2)cs1`, the figure is 1.6% (inactive); as for `Cc1ccc(C)c(S(=O)(=O)N2CCN(C(=O)c3cnccn3)CC2)c1`, 6.85% (inactive).
For `CCCCCC(=O)N/N=C/c1ccccc1[N+](=O)[O-]`, the inhibition is 36.9% (inactive).
On to `O=C1CC(CC(=O)N/N=C/c2ccccc2[N+](=O)[O-])=NN1`, for which the inhibition was 56.8% (inactive).
In the case of `CC1=NNC(=O)C1CCC(=O)N/N=C/c1ccc(C)cc1` (centres undefined) it was 5.32% (inactive).
As for `CC1=NNC(=O)C1CCC(=O)N/N=C/c1ccc(Cl)cc1Cl` (centres undefined), the figure is 11.1% (inactive); as for `CC1=NNC(=O)C1CCC(=O)N/N=C/c1c(Cl)cccc1Cl` (centres undefined), -1.12% (inactive); as for `CC1=NNC(=O)C1CCC(=O)N/N=C/c1ccccc1` (centres undefined), -4.86% (inactive).
As for `CC1=NNC(=O)C1CC(=O)N/N=C/c1sccc1C` (centres undefined), the figure is 9.78% (inactive).
Take `O=C(Cc1c(F)cccc1Cl)Nc1cc(S(=O)(=O)N2CCCCC2)ccc1N1CCOCC1`: the inhibition was 10.3% (inactive).
As to `COc1cccc(Nc2cc(C)nc3nc(C)nn23)c1`, the inhibition was 1.55% (inactive).
Turning to `Cc1cc(C)c(NC(=O)CCCOC(=O)C2=COCCO2)c(C)c1`, the inhibition is 12.3% (inactive).
Take `O=C(NCc1ccco1)C(c1ccccc1)N(Cc1cccnc1)C(=O)Cn1nnc2ccccc21` (centres undefined): the inhibition was 2.12% (inactive).
Take `CCOC(=O)N1CCC(NC(=O)c2cc(S(=O)(=O)N3CCOCC3)ccc2F)CC1`: the inhibition was -2.28% (inactive).
`O=C(Nc1ccc(F)c(F)c1)c1cnc(-c2ccccc2)nc1-c1ccccc1`: the inhibition is 6.48% (inactive).
With `COc1ccccc1NC(=S)NCCc1c[nH]c2ccccc12`, the inhibition is 1.87% (inactive).
Turning to `CC1(C)CC2CC(C)(CN2Cc2c(O)ccc3ccccc23)C1` (centres undefined), the inhibition was -1.68% (inactive).
For the molecule `CC1C(=O)NN=C1C(=O)N/N=C/c1ccco1` (centres undefined), the inhibition is 5.8% (inactive).
As for `O=C(CCC(=O)N/N=C/c1ccco1)N/N=C/c1ccco1`, the figure is 6.28% (inactive); as for `COc1ccc2cc(C)c3nnc(SCC(=O)Nc4cc(OC)c(OC)cc4C(=O)O)n3c2c1`, 3.81% (inactive).
`COc1ccc(OC)c(NC(=O)CSc2nc3ccccc3cc2Cc2ccccc2)c1`: the inhibition was -12.8% (inactive).
`CCc1cc2cc(OC)ccc2nc1SCC(=O)NNC(=O)c1ccco1`: the inhibition was -4.39% (inactive).
Consider `CCOC(=O)CC(=O)CSc1nc2ccc(OC)cc2cc1C`, for which the inhibition was -7.77% (inactive).
In the case of `CC(C)CN(CC(C)C)S(=O)(=O)N1CCC(C(=O)NCc2ccc3c(c2)OCO3)CC1` it was -3.17% (inactive); in that of `Cc1ccc(-n2cccc2/C=C2/C(=N)N3C(=NC2=O)SN=C3S(C)(=O)=O)cc1`, 26.3% (inactive); in that of `CC(C)S(=O)(=O)C1=NSC2=NC(=O)/C(=C\c3ccc(-c4cccc(C(=O)O)c4)o3)C(=N)N21`, 46.5% (inactive).
On to `CS(=O)(=O)C1=NSC2=NC(=O)/C(=C\c3ccc(-c4ccccc4)o3)C(=N)N21`, for which the inhibition is 55.5% (inactive).
In the case of `N=C1/C(=C\c2ccc(-c3ccc(C(=O)O)cc3)o2)C(=O)N=C2SC=C(c3ccccc3)N12` it was 23.3% (inactive); in that of `Cc1ccc(-n2nc(C)c3c2OC(N)=C(C#N)C3c2ccncc2)cc1` (centres undefined), 21.6% (inactive); in that of `Cc1cc(C(=O)NC2CCCCC2)on1`, 13.6% (inactive).
With `O=C(COC(=O)c1cncc(Br)c1)NCc1ccccc1`, the inhibition was -0.29% (inactive).
Consider `C/C(=N/O)c1no[n+]([O-])c1/C(C)=N\O`, for which the inhibition is 4.25% (inactive).
In the case of `COC(=O)CSc1nc2cc(Cl)ccc2c(=O)n1C1CCCC1`, the inhibition was -2.31% (inactive).
As to `Cc1c(N=C(N)/N=C(\N)Nc2ccc(Br)cc2)c(=O)n(-c2ccccc2)n1C`, the inhibition is -11.5% (inactive).
In the case of `CC1CCCCN1S(=O)(=O)c1ccc(N(C(=O)c2cnccn2)C(C(=O)NC2CCCCC2)c2cccs2)cc1` (centres undefined) it was -5% (inactive).
As to `CC(C)C(=O)c1cc2c(cc1NC(=O)c1cccs1)OCCO2`, the inhibition was 2.83% (inactive).
For `CC(OC(=O)c1cc2c(ccc3ccccc32)oc1=O)c1nc2ccccc2s1` (centres undefined), the inhibition was -3.25% (inactive).
As for `Cc1cc(NCc2ccc3c(c2)OCO3)n2nc(C)nc2n1`, the inhibition was -0.05% (inactive).
Take `COc1cccc(-c2nnn(CC(=O)NC3CCCC3)n2)c1OC`: the inhibition was 13.1% (inactive).
Turning to `COc1cccc(-c2nnn(CC(=O)Nc3ccc(C)cc3C)n2)c1OC`, the inhibition was -10% (inactive).
In the case of `CC(=O)c1cc(CN2CCN(CC=C(C)C)C(CCO)C2)cs1` (centres undefined) it was -1.16% (inactive).
For `CC1(C)CC(C#N)(N2CCOCC2)CCO1` (centres undefined), the inhibition was -15.2% (inactive).
Regarding `COc1cccc2c(SCC(=O)N/N=C/c3ccc(O)cc3O)cc(C)nc12`, the inhibition was 16.9% (inactive).
Consider `COc1cccc2c(SCC(=O)N/N=C/c3ccccc3)cc(C)nc12`, for which the inhibition is 2.63% (inactive).
Consider `Cc1ccc2nc(C(O)C(O)c3nc4ccc(C)cc4[nH]3)[nH]c2c1` (centres undefined), for which the inhibition is 12.8% (inactive).
With `Cc1[nH]c(C(=O)N/N=C/c2ccc(N(C)C)cc2)c(C)c1C(=O)N/N=C/c1ccc(N(C)C)cc1`, the inhibition is -3.97% (inactive).
On to `COc1ccc(/C=N/NC(=O)c2[nH]c(C)c(C(=O)N/N=C/c3ccc(OC)cc3)c2C)cc1`, for which the inhibition was -5.84% (inactive).
